12-hLO inh – inhibitors of human 12-lipoxygenase (ALOX12). 0.12% of 150,000 active. purified 12-hLO, xylenol orange hydroperoxide absorbance. Potency, µM (titrated, usually from 57.1 µM), for the others: top-dose activity change, negative = inhibition, actives largely listed as inhibitors. AID 1452. P18054; active = well fitted inhibition curve with a large enough effect; inconclusive = small, poorly fitted or top-dose-only effect; note: potency is the fitted concentration of half-maximal effect; nearly all actives have a fitted effect of over 55% in size
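Lipoxygenase turnover measured by absorbance at 573 and 405 nm after Fe-XO development. Human 12hLO 150 nM, arachidonate 40 uM, pH 7.0 Hepes buffer with detergent; 15 min compound preincubation, 30 min reaction.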
PNC inhibitor – perinucleolar compartment assembly inhibition; PC3M PTB-GFP, PNC prevalence imaging, 16 h; hits give low values; activity change (PNC), negative = inhibition, % at 10 µM; 3.1% of 140,000 active; AID 2417;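 active = readout at or below -70, meaning at least 70% loss of cells showing the perinucleolar compartment, a nuclear body marking cancer cells; inconclusive = readout between -30 and a set limit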;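 note: plate controls were DMSO wells for no effect and camptothecin positive control wells for full effect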
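Compounds are pinned in duplicate onto adhered PC3M cells stably expressing GFP-tagged PTB and incubated 16 h at 37 C. Cells are then fixed, nuclei stained with Hoechst, and PNC-positive cells counted.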
ALDH1A1 block – blocks purified human ALDH1A1 activity. P00352. Purified ALDH1A1, NADH fluorescence, propionaldehyde substrate. Potency, µM (highest dose often 75.3 µM), for inactives: at the top dose activity, negative = inhibition, usual class: inhibitors. 7.3% of 220,000 active;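 note: potency is the fitted concentration of half-maximal effect; plate controls were no enzyme wells and a reference inhibitor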
Target sequence (P00352 whole entry, looked up): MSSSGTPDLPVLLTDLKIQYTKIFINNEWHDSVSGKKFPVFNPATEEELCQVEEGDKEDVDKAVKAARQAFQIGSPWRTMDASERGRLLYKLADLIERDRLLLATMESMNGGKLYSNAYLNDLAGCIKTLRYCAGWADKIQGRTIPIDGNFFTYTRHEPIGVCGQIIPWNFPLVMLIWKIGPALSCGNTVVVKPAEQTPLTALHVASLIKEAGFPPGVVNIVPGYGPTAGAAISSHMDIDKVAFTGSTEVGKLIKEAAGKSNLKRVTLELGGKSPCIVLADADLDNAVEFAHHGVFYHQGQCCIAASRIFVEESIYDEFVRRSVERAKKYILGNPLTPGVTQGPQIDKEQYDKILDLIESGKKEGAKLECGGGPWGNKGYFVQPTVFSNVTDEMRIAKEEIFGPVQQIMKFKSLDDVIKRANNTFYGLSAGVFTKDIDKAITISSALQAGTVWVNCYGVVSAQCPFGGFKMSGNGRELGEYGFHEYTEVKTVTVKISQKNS
HPGD inh – inhibitors of human 15-hydroxyprostaglandin dehydrogenase (HPGD). Potency, µM, for inactives: at the top dose activity change, negative = inhibition, usual class: inhibitors. purified HPGD, NADH fluorescence kinetic, PGE2 substrate. 4.3% of 150,000 active. P15428; note: potency is the fitted concentration of half-maximal effect
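NADH formation kinetics: reaction with 30 uM PGE2 and 1 mM NAD+ (final), 20 nM enzyme, Tris-HCl pH 8 with Tween 20, after 15 min compound preincubation at room temperature. Fluorescence change, last versus first of five reads.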
LMNA splice mod – modulators of lamin A splicing. HeLa LMNA splicing GFP/RFP minigene ratio, 48 h. Potency, µM (titrated, usually from 46.1 µM), inactives show top-dose ratio change, negative = inhibition, usual class: inhibitors. 0.01% of 200,000 active; active = well fitted inhibition curve with a large enough effect in the signal ratio, with a control signal flat, not every such curve was filed as active; inconclusive = small, poorly fitted or top-dose-only effect, or effect the other way, or a change in a side signal; the % refers to the signal ratio; note: potency is the fitted concentration of half-maximal effect
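S3 HeLa stable clones carrying a lamin A-EGFP splicing minigene plus DsRed2 were seeded at 600 cells/well in Opti-MEM with 2% FBS, pin-dosed and incubated 48 h at 37°C. Acumen cytometry (488 nm) gave the GFP/RFP total-intensity ratio.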
An asterisk follows results filed as active; [ ] = dose if it differs, or a comment. In the library only some 10% were active in any assay of this set; here they are far more common. Unless noted, calls come from the whole dose curve; as a rule, active = well fitted inhibition curve with a large enough effect (not every such curve was filed as active); inconclusive = small, poorly fitted or top-dose-only effect, or another doubt; inactive = no such curve, though single readings can be large or run the other way. Unless noted, % is set by controls: 0 for no effect and ±100 for the full control effect.

For O=C(c1ccco1)N1CCN(C(c2ccccc2)c2nnnn2Cc2cccs2)CC1 (configuration not stated) the results were 12-hLO inh -14.3%, PNC inhibitor -22.4, ALDH1A1 block 2.24µM*, HPGD inh -3.8% and LMNA splice mod 4.0%.
CC1=C(C(=O)Nc2ccccc2)C(c2ccco2)C(C#N)=C(SCc2ccccc2)N1 (configuration not stated) was read as 12-hLO inh -5.4%, PNC inhibitor inconclusive, ALDH1A1 block inconclusive, HPGD inh inconclusive and LMNA splice mod -24.5%.
`O=C(O)/C=C/c1coc2ccccc2c1=O` gave 12-hLO inh 2.4%, PNC inhibitor 37.0, ALDH1A1 block 7.5%, HPGD inh -2.5% and LMNA splice mod 1.8%.
CCC(C)NC(=O)c1ccc2c(SCC(=O)O)c3c(nc2c1)CCCC3 (configuration not stated) was read as 12-hLO inh 1.8%, PNC inhibitor 12.1, ALDH1A1 block inconclusive, HPGD inh 22.4µM* and LMNA splice mod 0.1%.
For CC(C)CNC(=O)CC(=O)N/N=C/c1ccc(Br)cc1 the results were 12-hLO inh 1.0%, PNC inhibitor 28.2, ALDH1A1 block 0.891µM*, HPGD inh 15.8µM* and LMNA splice mod -3.5%.
Screening O=C(O)C1CCN(C(=O)CSc2nc3ccccc3s2)CC1 returned ALDH1A1 block -15.5%.
CS(=O)(=O)Nc1cccc(-c2cc(Nc3ccccc3)ncn2)c1 was read as ALDH1A1 block 1.1% and LMNA splice mod -5.3%.
Screening Cc1nn(-c2ccccc2)c(C)c1C(=O)OCC(=O)NCc1ccco1 returned 12-hLO inh 2.0%, PNC inhibitor -9.3, ALDH1A1 block 22.4µM*, HPGD inh -17.1% and LMNA splice mod 7.3%.
Screening COCCn1c(SCC(=O)Nc2ccccc2C)nc2c(oc3ccccc32)c1=O returned 12-hLO inh -0.2%, PNC inhibitor 4.1, ALDH1A1 block inconclusive, HPGD inh -14.7% and LMNA splice mod -4.0%.
Screening C=CCOc1c(Br)cc(/C=N/O)cc1OCC returned 12-hLO inh -3.6%, PNC inhibitor -108.6*, ALDH1A1 block 14.0%, HPGD inh -5.0% and LMNA splice mod inconclusive.
O=C(Cn1[nH]c(=O)c2ccccc2c1=O)NC1CCN(Cc2ccccc2)CC1 was read as 12-hLO inh -3.6%, PNC inhibitor -10.9, ALDH1A1 block 7.6%, HPGD inh -3.3% and LMNA splice mod 3.5%.
For Cc1ccc2[nH]cc(C(=O)NCc3cccs3)c(=O)c2c1 the results were 12-hLO inh 0.7%, PNC inhibitor inconclusive, ALDH1A1 block 15.8µM*, HPGD inh -7.9% and LMNA splice mod inconclusive.
`N#Cc1c(/N=C/c2ccco2)sc2c1CCCCC2` gave 12-hLO inh -11.8%, PNC inhibitor -5.5, ALDH1A1 block 14.1µM*, HPGD inh -27.6% and LMNA splice mod -2.1%.
Cc1ccc(CSc2nc(=O)c3c(C)cc(C)nc3n2C2CC2)cc1 was read as LMNA splice mod 6.9%[46 µM].
`O=S(=O)(c1ccccc1)N1CCC[C@@]2(CCN(Cc3cc(C(F)(F)F)cc(C(F)(F)F)c3)C2)C1` gave 12-hLO inh -7.5%, ALDH1A1 block -11.7% and HPGD inh -8.0%.
Screening CCN(CC)S(=O)(=O)c1ccc(NC2c3ccccc3C(=O)N2c2ccc(C)cn2)cc1 (configuration not stated) returned 12-hLO inh 3.9%, PNC inhibitor 8.3, ALDH1A1 block 17.8µM*, HPGD inh -12.5% and LMNA splice mod 2.7%.
`O=C(NCc1n[nH]c(=S)n1-c1cccc(Cl)c1)c1ccc(S(=O)(=O)N2CCCC2)cc1` gave 12-hLO inh -5.1%, PNC inhibitor -28.6, ALDH1A1 block 4.47µM*, HPGD inh -23.0% and LMNA splice mod 9.3%.
Nc1c(C(=O)Nc2ccccc2)sc2nc3c(c(-c4ccco4)c12)CCC3 was read as 12-hLO inh -5.8%, PNC inhibitor 23.7, ALDH1A1 block -7.0%, HPGD inh -3.8% and LMNA splice mod inconclusive.
Screening NNC(=O)c1ccc(-c2ccccc2F)cc1 returned ALDH1A1 block 1.12µM*.
Screening CCn1c(-c2ccc(C)cc2)n[nH]c1=S returned 12-hLO inh -4.6%, PNC inhibitor 10.1, ALDH1A1 block -4.4%, HPGD inh -18.4% and LMNA splice mod 3.6%.
CC1(C(=O)NCCCNc2ncc(C(F)(F)F)cc2Cl)C=CC2(CCCCC2)N1C(=O)c1ccccc1 (configuration not stated) was read as 12-hLO inh -4.6%, ALDH1A1 block inconclusive and HPGD inh -26.5%.
Screening COc1ccccc1C1CC(=O)Nc2cc3c(cc21)OCCO3 (configuration not stated) returned 12-hLO inh -1.4%, PNC inhibitor -100.7*, ALDH1A1 block inconclusive, HPGD inh 31.6µM* and LMNA splice mod inconclusive.
Screening Cc1ccc(NC(=O)c2c(C)oc3ncn(CC(C)C)c(=O)c23)nc1 returned LMNA splice mod -13.6%[46 µM].
`O=C(NCc1cccc(Cl)c1)c1ccco1` gave 12-hLO inh -0.7%, PNC inhibitor -10.5, ALDH1A1 block -2.1%, HPGD inh -19.4% and LMNA splice mod 10.1%.
For O=C(CSCc1cccc(Cl)c1)NCc1ccc2c(c1)OCO2 the results were 12-hLO inh -9.2%, PNC inhibitor 43.9, ALDH1A1 block inconclusive, HPGD inh 12.6µM* and LMNA splice mod 15.5%.
For O=C(OC1Cc2c(O)cc(O)cc2OC1c1cc(O)c(O)c(O)c1-c1c(C2Oc3cc(O)cc(O)c3CC2O)cc(O)c(O)c1O)c1cc(O)c(O)c(O)c1 (configuration not stated) the results were 12-hLO inh -25.9%, ALDH1A1 block 4.5%, HPGD inh -28.9% and LMNA splice mod inconclusive.
`COc1ccc(C(=O)N2CCC3(CC2)CN(c2cccc(-c4ccccc4)c2)C3)cc1` gave 12-hLO inh -5.5%, ALDH1A1 block inconclusive and HPGD inh inconclusive.
For CC(c1cccs1)N(C)Cc1nc(CCc2ccccc2)no1 (configuration not stated) the results were ALDH1A1 block -5.7% and LMNA splice mod inconclusive.
For O=C(CCOc1ccccc1)OCC(=O)c1cc2ccccc2o1 the results were 12-hLO inh -15.5%, PNC inhibitor -10.4, ALDH1A1 block -7.1%, HPGD inh 31.6µM* and LMNA splice mod -5.3%.
For COc1cc(/C=C/C(=O)N2CCC=CC2=O)cc(OC)c1OC the results were 12-hLO inh -2.6%, ALDH1A1 block 10µM* and HPGD inh -24.3%.
For O=S(=O)(Nc1ccc2c(c1)OCO2)c1cccs1 the results were 12-hLO inh -7.6%, PNC inhibitor -1.9, ALDH1A1 block 4.7%, HPGD inh -29.6% and LMNA splice mod 13.3%.
Screening COc1ccccc1-n1c(C)c2c(OC)cccc(=O)c2c1C returned 12-hLO inh -8.3%, PNC inhibitor inconclusive, ALDH1A1 block inconclusive, HPGD inh 11.2µM* and LMNA splice mod inconclusive.
For Cc1cc(Nc2ccccc2)n(-c2cccc(Cl)c2)n1 the results were 12-hLO inh -4.1%, PNC inhibitor -95.6*, ALDH1A1 block inconclusive, HPGD inh 28.2µM* and LMNA splice mod inconclusive.

High-throughput results from PubChem BioAssay.
